Source: PubChem BioAssay AID2314 (National Center for Advancing Translational Sciences (NCATS), 2010)
“And” between values parts separate entries of the source, which are not always exact repeats. Equal values may be shown once. About 37,000 (12%) of roughly 300,000 compounds were called active. Cut-off read from the data, not from the text of the source: active = max response mostly above about 13% (no sharp cut-off); inactive = mostly below about 14%. The full list was thinned out, with actives kept by preference.

experiment: Cycloheximide Counterscreen for Small Molecule Inhibitors of Shiga Toxin; conditions: cell reporter, cycloheximide protein synthesis inhibition counterscreen; hits give high values; note: read at 38.3 µM for the half of the compounds with a filed dose; 0% is about no effect

| Structure (SMILES) | max response |
| --- | --- |
| O=C(Nc1cccc([N+](=O)[O-])c1)c1ccc2c(c1)OCO2 | 36.2% (active) |
| c1csc(-c2nnc(COc3ccc4c(c3)OCO4)o2)c1 | 43% (active) |
| Cc1cc(C)n(C(=O)c2ccc(S(=O)(=O)N3CCCC3)cc2)n1 | -2.32% (inactive) |
| CC(=O)NS(=O)(=O)c1ccc2c(c1)Cc1cc(S(=O)(=O)NC(C)=O)ccc1-2 | -0.942% (inactive) |
| O=C(c1ccco1)N1CCN(C(=S)Nc2cc(F)cc(F)c2)CC1 | -0.627% (inactive) |
| COc1cc(NC(=O)C2=CC(c3ccc(C)cc3)=NS(=O)(=O)N2C)cc(OC)c1OC | -1.64% (inactive) |
| CCCNCc1cc(OCC)c(OCC(=O)Nc2ccccc2)cc1Br | -0.891% (inactive) |
| Cc1cc(C)nc(-n2ncc3c2CC(c2ccc(C(C)C)cc2)CC3=O)n1 (centres undefined) | 3.79% (inactive) |
| Nc1cccc2c1C(=O)N(Cc1nnc(-c3ccccc3Br)o1)C2=O | 12.5% (inactive) |
| CC1=Nn2c(nnc2-c2ccccc2)SC1 | 1.95% (inactive) |
| Cc1cccc(OCC(=O)NC2CC(C)(C)NC(C)(C)C2)c1 | -1.93% (inactive) |
| Cc1cccc(C(=O)NCCCN2CCCC2=O)c1 | -1.36% (inactive) |
| CCN1N=C(c2ccccc2)CCC1=O | -2.27% (inactive) |
| CCN(Cc1ccccc1)C(=O)CCS(=O)(=O)c1ccc2c(c1)oc(=O)n2C | 0.913% (inactive) |
| Cc1nn2cc(-c3ccc(Cl)cc3)cnc2c1Br | 23.7% (active) |
| CC(NCCc1ccc(S(N)(=O)=O)cc1)C(=O)NCc1ccccc1 (centres undefined) | 2.64% (inactive) |
| CC(c1ccco1)N(C(=O)COc1ccccc1[N+](=O)[O-])c1ccccn1 (centres undefined) | 20.7% (inactive) |
| CCSc1nnc(-c2cc3c(s2)-c2ccccc2CC3)o1 | 40.7% (active) |
| Cc1ccccc1N1CC(c2nc3ccccc3[nH]2)CC1=O (centres undefined) | -2.15% (inactive) |
| O=C(CN1C(=O)c2cccc3cccc1c23)Nc1ccccc1 | -0.618% (inactive) |
| CCOCCOC(=O)C(C)Oc1ccc(Oc2ncc(C(F)(F)F)cc2Cl)cc1 (centres undefined) | 0.288% (inactive) |
| COc1ccc(C2=NS(=O)(=O)N(C)C(C(=O)N3CCCCC3)=C2)cc1 | 0.248% (inactive) |
| CCCCn1c(-c2cccc(C)c2)nc2cc3[nH]c(=O)c(C(C)C)nc3cc21 | 8.65% (inactive) |
| CCC(C)NC(=O)CSC1=Nc2ccccc2C2=NC(CCC(=O)NCc3ccco3)C(=O)N12 (centres undefined) | 0.985% (inactive) |

| Structure (SMILES) | max response |
| --- | --- |
| CCOC(=O)C1(Cc2cccc(OC)c2)CCN(C(C)COC)CC1 (centres undefined) | 12.7% (inactive) |
| CC(NC(=O)Nc1cccc([N+](=O)[O-])c1)c1ccc2c(c1)OCO2 (centres undefined) | -0.734% (inactive) |
| FC(F)(F)c1cc(-c2ccco2)nc(NCc2ccc(Cl)cc2)n1 | -4.49% (inactive) |
| CCCCN(C)CCCNC(=O)c1cc(-c2cccs2)nc2ccccc12 | -4.95% (inactive) |
| COc1cc(/C=N/NC(=O)c2cc(C)n(-c3ccc(F)cc3)c2C)cc(OC)c1O | 18.9% (inactive) |
| COc1ccc(NC(=S)NCC2CCN(c3ccc(OC)cc3)C2)cc1 (centres undefined) | 1.9% (inactive) |
| C=CCn1c(SCc2ccc(C(=O)NCCO)cc2)nc2ccccc2c1=O | 0.679% (inactive) |
| COc1ccc(-c2noc(-c3cccc(OC)c3OC)n2)cc1OC | 36% (active) |
| O=C(CNCCC1=CCCCC1)Nc1ccccc1N1CCCCCC1 | -4.26% (inactive) |
| COc1ccc(-c2nnc(SCc3cccnc3)o2)cc1 | 30.9% (active) |
| Cc1cccc(C)c1NC(=O)CNC(=O)Cc1ccc(Br)cc1 | -2.02% (inactive) |
| CC(=O)Nc1cccc(Nc2nc(-c3cccs3)nc3ccccc23)c1 | 13.3% (inactive) |
| O=C(c1ccc(Cl)c(Cl)c1)N1CCCC1 | -2.63% (inactive) |
| C=CCN1CCN(C(=O)CCCc2ccccc2)CC1 | 1.1% (inactive) |
| C/C(=N\NC(N)=S)c1ccncc1 | -1.83% (inactive) |
| Cc1ccc(S(=O)(=O)c2nc(-c3cccs3)oc2NCc2cccnc2)cc1 | 7.52% (inactive) |
| CCc1ccc(OC(C)C(=O)Nc2ccc(S(=O)(=O)Nc3cc(C)on3)cc2)cc1 (centres undefined) | -1.86% (inactive) |
| CC(C)C(O)C1CCN(Cc2nc(Cc3ccccc3Cl)no2)CC1 (centres undefined) | -3.2% (inactive) |
| O=C(NCCN1CCOCC1)c1ccc2c(c1)ncn2C1CCCC1 | 1.03% (inactive) |
| N#Cc1ccc(S(=O)(=O)NCC(=O)OCC(=O)NCCc2ccccc2)cc1 | 1.22% (inactive) |
| COc1cc(NC(=S)NNC(=O)CC(C)C)c(OC)cc1Cl | -6.7% (inactive) |
| CC1(C(=O)N/N=C/c2cc3c(cc2Br)OCO3)CC1(Br)Br (centres undefined) | 4.29% (inactive) |
| Cc1ccccc1CCNC(=O)C1CCC(=O)N(Cc2ccc(Cl)cc2)C1 (centres undefined) | 6.9% (inactive) |
| Clc1ccc(-c2csc(-c3ccncc3)n2)cc1 | 49.1% (active) |

| Structure (SMILES) | max response |
| --- | --- |
| CC12CN3CCN(CC(C3)/C1=N\NC(=O)c1ccccc1N)C2 | 42.9% (active) |
| COc1ccccc1OCCOc1ccc(/C=N/n2cnnc2)cc1 | -5.27% (inactive) |
| C/C(=N\NC(=O)C(N)=O)c1ccc2c(c1)OCCO2 | 15.2% (inactive) |
| CCOc1ccc(S(=O)(=O)N2CCC(c3ccccc3)CC2)cc1C(=O)O | -3.04% (inactive) |
| CCn1c(SCC(=O)N/N=C/C=C/c2ccccc2[N+](=O)[O-])nnc1-c1ccccc1 | 8.3% (inactive) |
| Cc1cc(NC(=O)CSc2nc(C(C)C)nc3sc4c(c23)CCC(C)C4)no1 (centres undefined) | -1.25% (inactive) |
| COc1ccccc1NC(=O)C1=C(C)Nc2nnnn2C1c1cccc(Br)c1 (centres undefined) | -5.64% (inactive) |
| O=C(O)c1cc([N+](=O)[O-])c(Nc2cccc3ccccc23)c([N+](=O)[O-])c1 | -2.68% (inactive) |
| Cc1cc2c(cc1C)NC(c1ccccn1)C1=C(CC(C)(C)CC1=O)N2 (centres undefined) | 28% (active) |
| O=Cc1c(NCCCN2CCCC2=O)c2ccccc2[nH]c1=O | -2.01% (inactive) |
| Cc1cccc(-c2nc3ccc(C(=O)NCCN4CCN(C)CC4)cc3nc2-c2cccc(C)c2)c1 | -13.3% (inactive) |
| S=c1[nH]nc(-c2cc(-c3ccsc3)n[nH]2)n1-c1ccccc1 | 6.52% (inactive) |
| O=C(CCc1nnc2ccc(NCc3ccco3)nn12)Nc1cc(F)ccc1F | -2.19% (inactive) |
| CCOc1ccc(N2C(=O)/C(=C/c3ccc(C)o3)N(C)C2=S)cc1 | -2.62% (inactive) |
| Cc1ccc(C)c(S(=O)(=O)Nc2cc(C)on2)c1 | -1.71% (inactive) |
| O=C(Nc1ccccc1Cl)c1ccc2nsnc2c1 | 30.7% (active) |
| CCc1ccc(NC(=O)C(C)OC(=O)/C=C/c2cccc([N+](=O)[O-])c2)cc1 (centres undefined) | 59.2% (active) |
| CSCc1ccc(C(=O)Nc2cc(C)cc(C)c2)cc1 | 41.7% (active) |
| Cc1nn(-c2ncc(C(F)(F)F)cc2Cl)c(=O)n1-c1ccccc1 | 0.461% (inactive) |
| COC(=O)c1cc2occc2n1Cc1nc(-c2ccccc2C)oc1C | -1.91% (inactive) |
| CN1CCN(/N=C/c2c[nH]c3ccccc23)CC1 | 0.776% (inactive) |
| COc1ccccc1-c1sc2ccccc2c1-c1ccc(C(C)=O)cc1 | 25.3% (active) |
| Cc1ccccc1CSc1nnc(-c2ccccc2)c(=O)[nH]1 | 18.4% (inactive) |
| CCOC(=O)C(Cc1ccccc1)NC(=O)CCC(=O)c1ccc(OC)cc1 (centres undefined) | -1.47% (inactive) |

| Structure (SMILES) | max response |
| --- | --- |
| NC(=O)COc1ccc(C23CC4CC(CC(C4)C2)C3)cc1 | 32.3% (active) |
| CCCCC(=O)Nc1cc(C)c2c(=O)oc3ccccc3c2n1 | 10.7% (inactive) |
| O=C(CNC(=O)C1COc2ccccc2O1)N/N=C/c1cc(Br)c(O)c(Br)c1 (centres undefined) | -2.17% (inactive) |
| O=S(=O)(c1ccc2c(c1)OCCCO2)N1CCN(S(=O)(=O)c2c(F)cccc2F)CC1 | 3.98% (inactive) |
| COc1ccccc1CNC(=O)C1CCN(S(=O)(=O)c2ccc3c(c2)OCCO3)CC1 | -5.22% (inactive) |
| CC(=O)c1ccc(N2Cc3ccccc3C2)cc1 | 29.2% (active) |
| COc1ccc(C)cc1N(C(=O)Cn1nnc(-c2ccc(C)o2)n1)C(C(=O)NC1CCCC1)c1ccncc1 (centres undefined) | -6.77% (inactive) |
| COc1cc(CN(C)Cc2nc3cc(C(F)(F)F)ccc3c(=O)[nH]2)ccc1OC(F)F | 1.37% (inactive) |
| CC(C)NC(=O)c1ccc(Cl)cc1Cl | 8.78% (inactive) |
| CCc1ccc(-c2cc3c(=O)n(CC(=O)NCCCN4CCN(Cc5ccccc5)CC4)nc(C)n3n2)cc1 | -1.84% (inactive) |
| COc1ccc2ccccc2c1CNc1nnnn1C | -2.6% (inactive) |
| CCOC(=O)c1ccc(NC(=O)c2cccnc2)cc1 | 38.1% (active) |
| CCc1cccc(CC)c1NC(=O)COc1ccccc1C(=O)c1cc(C#N)c(=O)n(C2CCCCC2)c1 | 5.88% (inactive) |
| Cn1c(Cc2cccs2)nnc1SCC(=O)Nc1ccccc1 | -0.893% (inactive) |
| O=C(O)C1CCN(C(=O)OCc2ccccc2)CC1 | 40.2% (active) |
| CCN1C(=NCCc2cccnc2)N[C@@H](c2ccccc2)[C@H](C(=O)OC)[C@H]1C | 3.2% (inactive) and 1.95% (inactive) |
| CSc1ccccc1NC(=O)c1cc(C2CC2)on1 | 37.7% (active) |
| COc1ccc(-c2cn3cccnc3n2)cc1 | 23.9% (active) |
| CCOC(=O)c1ccccc1NC(=O)COC(=O)CCC(=O)N1CCOCC1 | -1.15% (inactive) |
| COc1ccc(C(CC(=O)Nc2ccc(C)cc2)NC(=O)C(F)(F)F)cc1 (centres undefined) | 12.7% (active) |
| CCOc1cc(C(C(=O)NCC2CCCO2)N(C(=O)Cn2nnc3ccccc32)c2cccc(OC)c2)ccc1O (centres undefined) | -2.76% (inactive) |
| COc1ccc(/C=C2\SC(=O)N(CCC(=O)NC3CCS(=O)(=O)C3)C2=O)cc1 (centres undefined) | 27.8% (active) |
